Source: PubChem BioAssay AID2546 (National Center for Advancing Translational Sciences (NCATS), 2010)
Out of some 310,000 compounds screened, about 11,000 (3.5%) were called active. Inconclusive results (about 8%) are left out. Calls follow the shape of the dose curve; as a rule, active = well fitted inhibition curve with a large enough effect; inconclusive = small, poorly fitted or top-dose-only effect, or effect the other way; inactive = flat fitted curve, though single readings scatter. The list comes from a sample in which actives are over-represented; it also holds similar structures and randomly drawn compounds.
% is scaled to controls: 0 for no effect and ±100 for the full control effect; potency is read from the fitted curve at half-maximal effect.

Assay: VP16 counterscreen qHTS for inhibitors of ROR gamma transcriptional activity;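 also: Gal4-VP16 expression switched on by copper sulfate through the metallothionein promoter; nearly all actives have a fitted effect of over 50% in size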
Details: Drosophila S2 Gal4-VP16 UAS-luciferase, luminescence, 20 h; series mostly up to 53.6 µM; activity, negative = inhibition: at the top concentration
With `CC(C)c1nc(CNC(=O)CC2C(=O)NCCN2Cc2cccc(F)c2F)cs1` (stereo not drawn) the “activity, negative = inhibition” value was -1.75% (inactive). With `COc1ccc(CCNC(=O)c2c(C)nn(-c3ccccc3)c2Cl)cc1` the “activity, negative = inhibition” value was -1.46% (inactive). For `COc1ccc(CNC(=O)CN(Cc2ccccc2Cl)C(=O)c2csnn2)cc1`, the “activity, negative = inhibition” value was 10.7% (inactive). For `CC(C)NC(=O)C(c1ccc(F)cc1)N(C(=O)CCC(=O)Nc1ccccn1)c1ccccc1F` (stereo not drawn), the “activity, negative = inhibition” value was -8.21% (inactive). For `CCOc1ccc2c(c1)c(=O)c(S(=O)(=O)c1ccc(C)cc1)cn2CC`, the “activity, negative = inhibition” value was -5.33% (inactive). For `COC(=O)c1ccc(CSc2ccccc2C)o1`, the “activity, negative = inhibition” value was -1.68% (inactive). With `COc1ccc(-c2nnc3ccc(SCc4ccccc4)nn23)cc1` the “activity, negative = inhibition” value was -14.2% (inactive). For `COc1cc(-n2c(C)nc3cc(C(=O)NCc4ccco4)ccc32)cc(OC)c1OC`, the “activity, negative = inhibition” value was -0.501% (inactive). In the case of `COc1ccc(CNC(=O)c2cc(C(=O)C3CC3)c[nH]2)cc1`, the Potency is reported as 22.4 µM (active). For `COc1ccc(-c2cn3ccc(C)cc3n2)cc1`, the Potency was 5.01 µM (active). In the case of `CCOC(=O)c1c(-c2cccc(C)c2)csc1NC(=O)c1c(-c2ccccc2)noc1C`, the “activity, negative = inhibition” value is reported as -9.8% (inactive). For `COCn1c(C(O)c2ccccc2)cc2ccccc21` (stereo not drawn), the “activity, negative = inhibition” value was -7.58% (inactive). In the case of `COc1ccc(Cl)cc1NC(=O)c1cccc(N2C(=O)C3CC=CCC3C2=O)c1` (stereo not drawn), the “activity, negative = inhibition” value is reported as -23.2% (inactive). For `COc1ccc(N2CCN(S(=O)(=O)CCNC(=O)C34CC5CC(CC(C5)C3)C4)CC2)cc1`, the “activity, negative = inhibition” value was -20.6% (inactive). In the case of `O=S(=O)(ON(c1ccccc1)S(=O)(=O)c1ccccc1)c1ccccc1`, the “activity, negative = inhibition” value is reported as 13.6% (inactive). For `CN(Cc1ccccc1)C(=O)c1ccc(COc2ccccc2)cc1`, the “activity, negative = inhibition” value was -10.8% (inactive). With `Cc1cc2[nH]ncc2cc1NC(=S)NC(=O)c1ccccc1` the “activity, negative = inhibition” value was -12.9% (inactive). In the case of `CC(=O)c1ccc(NC(=O)c2sc3nc4n(c(=O)c3c2C)CCCCC4)cc1`, the “activity, negative = inhibition” value is reported as 2.75% (inactive). With `COc1cc(C(=O)N[C@@H](C)C(=O)NCc2ccco2)cc(OC)c1OC` the “activity, negative = inhibition” value was -12.1% (inactive). For `COc1ccc(N(CC(=O)Nc2cc(OC)ccc2OC)S(=O)(=O)c2c(C)noc2C)cc1`, the “activity, negative = inhibition” value was -9.43% (inactive). For `CCCn1nc(NC(=O)C(C)C)c2cc3cc(OC)ccc3nc21`, the “activity, negative = inhibition” value was -15.8% (inactive). For `NC(=O)CC(NC(=O)Cc1ccc(Br)cc1)c1ccc(NC2CC3CCC2C3)c([N+](=O)[O-])c1` (stereo not drawn), the “activity, negative = inhibition” value was -5.02% (inactive). In the case of `CCOC(=O)c1c(NC(=O)C2(C)Cc3ccccc3C(=O)O2)sc2c1CCCC2` (stereo not drawn), the “activity, negative = inhibition” value is reported as 1.28% (inactive). With `COCCCNC(=S)NC(=O)c1ccc([N+](=O)[O-])cc1` the Potency was 17.8 µM (active). In the case of `CCOc1c(OC)cccc1C(=O)NCC1(c2ccccc2)CCCC1`, the “activity, negative = inhibition” value is reported as -5.15% (inactive). With `CCOC(=O)c1c(-c2ccc(-c3ccccc3)cc2)csc1NC(=O)CCC(=O)O` the “activity, negative = inhibition” value was -6.4% (inactive). For `CC1CN/C(=C\C(=O)c2ccc(Br)cc2)C(=O)N1` (stereo not drawn), the Potency was 11.2 µM (active). In the case of `N#Cc1ccc(C(=O)Nc2nc(-c3cccs3)c(C(=O)C(F)(F)F)s2)cc1`, the Potency is reported as 3.16 µM (active).
